# Measurements published in PubChem BioAssay (Tox21).
# A number with no mark means an inactive call. Records with an inconclusive call do not appear. Entries that show only a call come without a potency. Activity calls are given as the source filed them. Unless noted, calls come from the whole dose curve.
# Experiments:
# [1] = qHTS assay to identify small molecule agonists of the sonic hedgehog signaling (Shh) pathway (AID 1259368); note: series mostly up to about 92 µM; nearly all actives have a fitted effect of over 15% in size
# Method in brief: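 NIH/3T3-derived 3T3Gli1-Luc cells carrying a stably integrated Gli1 response element–firefly luciferase reporter were plated, left 4 hr at 37 C, then given compounds in DMSO for 24 hr. Luminescence was read 30 min after adding luciferase reagent.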
# [2] = qHTS assay to identify small molecule antagonists of the sonic hedgehog signaling (Shh) pathway (AID 1259369); note: nearly all actives have a fitted effect of over 45% in size
# Method in brief: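 NIH/3T3-derived 3T3Gli1-Luc cells with stably integrated Gli1-Luc reporter were preincubated 4hr at 37 C, then given compounds in DMSO plus Shh conditioned medium and incubated 24hr. Firefly luciferase luminescence read after 30min reagent at room temperature.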
# [3] = target: Estrogen receptor beta (Homo sapiens) (UniProt Q92731); assay: qHTS assay to identify small molecule agonists of the estrogen receptor beta (ER-beta) signaling pathway (AID 1259377; active = well fitted activation curve with a large enough effect in the signal ratio in the repeat runs, not every such curve was filed as active; the % refers to the signal ratio)
# Method in brief: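 Read-out: beta-lactamase FRET fluorescence. Cell line: ER-beta-UAS-bla HEK293T in 2% charcoal-stripped FBS. Exposure: 16 hr at 37C. Substrate step: 2 h at room temperature.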
# [4] = target: Estrogen receptor beta (Homo sapiens) (UniProt Q92731); assay: qHTS assay to identify small molecule antagonists of the estrogen receptor beta (ER-beta) signaling pathway (AID 1259378; active = well fitted inhibition curve with a large enough effect in the signal ratio in the repeat runs, not every such curve was filed as active; the % refers to the signal ratio)
# Method in brief: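 Antagonist mode: compounds added to beta-lactamase reporter HEK293T ER-beta-UAS cells stimulated with E2 (1nM final), 16 hr at 37C. LiveBLAzer B/G FRET substrate, 2 hours room temperature, fluorescence read-out.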
# [5] = qHTS assay to identify small molecule agonists of the androgen receptor (AR) signaling pathway in the presence of an antagonist - cell viability counter screen (AID 1259379; active = well fitted curve in the direction sought with a large enough effect in the repeat runs; an effect the other way counts as inactive or inconclusive; note: nearly all actives have a fitted effect of over 25% in size; note: potency is the fitted concentration of half-maximal effect)
# Method in brief: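 MDA-kb2 human breast carcinoma cells (stable MMTV-luciferase, AR/GR responsive) were seeded 3,000 cells/well, pre-incubated 5 hr at 37C without CO2, then given 3.0uM nilutamide and compounds at 15 concentrations for 16 hr. Viability was read by CellTiter-Fluor fluorescence.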
# [6] = qHTS assay to identify small molecule agonists of the estrogen receptor beta (ER-beta) signaling pathway - cell viability counter screen (AID 1259380; active = well fitted curve in the direction sought with a large enough effect in the repeat runs; an effect the other way counts as inactive or inconclusive; note: nearly all actives have a fitted effect of over 30% in size)
# Method in brief: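 ER-beta-UAS-bla HEK293T cells in medium with 2% charcoal-stripped FBS were preincubated 6 hr at 37C, dosed with compound in DMSO for 16 hr, then after the bla read, CellTiter-Glo was added for 30 min at room temperature; luminescence recorded.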
# [7] = target: Androgen receptor (Homo sapiens) (UniProt P10275); assay: qHTS assay to identify small molecule agonists of the androgen receptor (AR) signaling pathway in the presence of an antagonist (AID 1259381); note: nearly all actives have a fitted effect of over 15% in size
# Method in brief: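 MDA-kb2 human breast carcinoma cells carrying an MMTV-luciferase reporter (AR- and GR-responsive) were treated with compounds at 15 concentrations plus 3.0uM final nilutamide for 16hr at 37C without CO2; luminescence was read after ONE-Glo addition.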
# [8] = qHTS assay to identify small molecule antagonists of the estrogen receptor beta (ER-beta) signaling pathway - cell viability counter screen (AID 1259382; active = well fitted curve in the direction sought with a large enough effect in the repeat runs; an effect the other way counts as inactive or inconclusive;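 note: HEK293T cells carrying ER-beta-UAS-bla reporter stimulated with estradiol; series mostly up to about 92 µM; nearly all actives have a fitted effect of over 55% in size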)
# Method in brief: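 ER-beta-UAS-bla HEK293T cells (2,000/well, 2% charcoal-stripped FBS) were pre-incubated 6 hr at 37C, then given compound plus 1nM final 17-beta-estradiol for 16 hr. Viability was read in the same wells by CellTiter-Glo luminescence after 30 min at room temperature.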
# [9] = target: Estrogen receptor (Homo sapiens) (UniProt P03372); assay: qHTS assay to identify small molecule agonists of the estrogen receptor alpha (ER-alpha) signaling pathway in the presence of an antagonist (AID 1259383); note: top concentration of the series differs between compounds; nearly all actives have a fitted effect of over 15% in size
# Method in brief: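 VM7Luc4E2 cells (endogenous full-length ER-alpha, 4×ERE-luciferase) were precultured 5 days in phenol red-free medium with 10% charcoal-stripped FBS, given 10.0nM ICI-182,780 (final), then treated with compounds at 15 concentrations for 22hr at 37C; luminescence read with ONE-Glo.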
# [10] = qHTS assay to identify small molecule agonists or antagonists of the thyroid stimulating hormone receptor (TSHR) signaling pathway - wild type cell line counter screen (AID 1259384)
# Method in brief: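 Counter screen in untransfected Hek293: compounds (15-point titration, triplicate) plus phosphodiesterase inhibitor Ro20-1724 added after 18 h plating; 30 min RT. Intracellular cAMP via competitive d2/cryptate immunoassay, 1 h incubation.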
# [11] = target: Thyrotropin receptor (Homo sapiens) (UniProt P16473); assay: qHTS assay to identify small molecule antagonists of the thyroid stimulating hormone receptor (TSHR) signaling pathway (AID 1259385); note: nearly all actives have a fitted effect of over 20% in size
# Method in brief: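 Antagonist mode: compound-treated TSHR-expressing HEK293 cells were stimulated with 1.5 ng/mL TSH (final) in presence of Ro20-1724 for 30 min at RT. HTRF cAMP detection after 1 h; each compound tested at 15 concentrations, triplicate.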
# [12] = qHTS assay to identify small molecule agonists of the estrogen receptor alpha (ER-alpha) signaling pathway in the presence of an antagonist - cell viability counter screen (AID 1259386; active = well fitted curve in the direction sought with a large enough effect in the repeat runs; an effect the other way counts as inactive or inconclusive;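 note: series mostly up to about 92 µM; cells exposed to compounds for 22 h at 37 °C before the viability read; nearly all actives have a fitted effect of over 30% in size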)
# Method in brief: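 VM7Luc4E2 cells (endogenous full-length ER-alpha, 4×ERE-luciferase) were held 5 days in phenol red-free medium with 10% charcoal-stripped FBS, plated, then given 10.0nM ICI-182,780 and compounds at 15 concentrations for 22hr at 37C; viability read by CellTiter-Fluor fluorescence.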
# [13] = target: Progesterone receptor (Homo sapiens) (UniProt P06401); assay: qHTS assay to identify small molecule agonists of the progesterone receptor (PR) signaling pathway (AID 1346784); note: nearly all actives have a fitted effect of over 30% in size
# Method in brief: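 Compounds were tested for PR agonism in HEK 293T cells bearing a beta-lactamase gene under UAS control. Treatment lasted 16 hr at 37C; signal came from fluorescence of a FRET substrate.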
# [14] = target: Progesterone receptor (Homo sapiens) (UniProt P06401); assay: qHTS assay to identify small molecule antagonists of the progesterone receptor (PR) signaling pathway (AID 1346795; active = well fitted inhibition curve with a large enough effect in the signal ratio in the repeat runs, not every such curve was filed as active; the % refers to the signal ratio)
# Method in brief: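 In HEK293T cells bearing the PR-UAS-bla reporter, compound effects on promegestone-driven (1 nM) beta-lactamase expression are assessed after 16 hr using a fluorescent FRET substrate incubated 2 hr at room temperature.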
# [15] = qHTS assay to identify small molecule antagonists of the progesterone receptor (PR) signaling pathway - cell viability counter screen (AID 1346798; active = well fitted curve in the direction sought with a large enough effect in the repeat runs; an effect the other way counts as inactive or inconclusive; note: series mostly up to about 92 µM; nearly all actives have a fitted effect of over 50% in size)
# Method in brief: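 Following a 4 hr attachment, PR-UAS-bla HEK293T cells in charcoal-stripped FBS medium were exposed to compounds with R5020 for 16 hr; CellTiter-Glo was added and luminescence read after 30 min at room temperature.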
# [16] = qHTS assay to identify small molecule agonists of the progesterone receptor (PR) signaling pathway - cell viability counter screen (AID 1346799); note: nearly all actives have a fitted effect of over 45% in size
# Method in brief: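 Here, 3,000 PR-UAS-bla HEK293T cells per well were treated with compounds for 16 hr after a 6 hr preincubation at 37C and 5% CO2; cell viability is the CellTiter-Glo luminescence signal.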
# [17] = qHTS assay to identify small molecule antagonists of the TGF-beta/Smad signaling pathway - cell viability counter screen (AID 1346824; active = well fitted curve in the direction sought with a large enough effect in the repeat runs; an effect the other way counts as inactive or inconclusive; note: nearly all actives have a fitted effect of over 50% in size)
# Method in brief: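 Cytotoxicity counter-screen run in the same wells as the beta-lactamase Smad reporter read: CellTiter-Glo luminescence after 30 min at room temperature. HEK 293T SBE-bla cells had 5 hr compound exposure at 37 C with TGF-beta1 (0.25 ng/mL stock).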
# [18] = qHTS assay to identify small molecule agonists of the TGF-beta/Smad signaling pathway - cell viability counter screen (AID 1346829; active = well fitted curve in the direction sought with a large enough effect in the repeat runs; an effect the other way counts as inactive or inconclusive; note: top concentration of the series differs between compounds; nearly all actives have a fitted effect of over 45% in size)
# Method in brief: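 Same-well cytotoxicity: CellTiter-Glo added after the 2 hr room-temperature beta-lactamase substrate step, luminescence measured 30 min later; cells had 5 hr of compound at 37 C.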
# [19] = qHTS assay to identify small molecule agonists of the TGF-beta/Smad signaling pathway (AID 1346859; active = well fitted activation curve with a large enough effect in the signal ratio in the repeat runs, not every such curve was filed as active; the % refers to the signal ratio; note: series mostly up to about 77 µM)
# Method in brief: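 Each well held 4,000 SBE-bla HEK 293T cells incubated overnight before compound addition; 5 hr later the cleavable FRET substrate went on for 2 hr at room temperature, and fluorescence was read at two emissions.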
# [20] = target: Thyrotropin-releasing hormone receptor (Homo sapiens) (UniProt P34981); assay: qHTS assay to identify small molecule antagonists of the thyrotropin-releasing hormone receptor (TRHR) signaling pathway (AID 1346877; active = well fitted inhibition curve with a large enough effect in the repeat runs, not every such curve was filed as active; note: series mostly up to about 51 µM)
# Method in brief: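 TRHR-expressing HEK293 cells were seeded, cultured 18 h at 37 °C, then loaded with calcium dye for 2 h. Compounds were pre-incubated 5 min at room temperature before 1 nM TRH (final) was added, and kinetic fluorescence was recorded for 3 min.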
# Chain of Androgen receptor (Homo sapiens) (P10275 whole entry, looked up): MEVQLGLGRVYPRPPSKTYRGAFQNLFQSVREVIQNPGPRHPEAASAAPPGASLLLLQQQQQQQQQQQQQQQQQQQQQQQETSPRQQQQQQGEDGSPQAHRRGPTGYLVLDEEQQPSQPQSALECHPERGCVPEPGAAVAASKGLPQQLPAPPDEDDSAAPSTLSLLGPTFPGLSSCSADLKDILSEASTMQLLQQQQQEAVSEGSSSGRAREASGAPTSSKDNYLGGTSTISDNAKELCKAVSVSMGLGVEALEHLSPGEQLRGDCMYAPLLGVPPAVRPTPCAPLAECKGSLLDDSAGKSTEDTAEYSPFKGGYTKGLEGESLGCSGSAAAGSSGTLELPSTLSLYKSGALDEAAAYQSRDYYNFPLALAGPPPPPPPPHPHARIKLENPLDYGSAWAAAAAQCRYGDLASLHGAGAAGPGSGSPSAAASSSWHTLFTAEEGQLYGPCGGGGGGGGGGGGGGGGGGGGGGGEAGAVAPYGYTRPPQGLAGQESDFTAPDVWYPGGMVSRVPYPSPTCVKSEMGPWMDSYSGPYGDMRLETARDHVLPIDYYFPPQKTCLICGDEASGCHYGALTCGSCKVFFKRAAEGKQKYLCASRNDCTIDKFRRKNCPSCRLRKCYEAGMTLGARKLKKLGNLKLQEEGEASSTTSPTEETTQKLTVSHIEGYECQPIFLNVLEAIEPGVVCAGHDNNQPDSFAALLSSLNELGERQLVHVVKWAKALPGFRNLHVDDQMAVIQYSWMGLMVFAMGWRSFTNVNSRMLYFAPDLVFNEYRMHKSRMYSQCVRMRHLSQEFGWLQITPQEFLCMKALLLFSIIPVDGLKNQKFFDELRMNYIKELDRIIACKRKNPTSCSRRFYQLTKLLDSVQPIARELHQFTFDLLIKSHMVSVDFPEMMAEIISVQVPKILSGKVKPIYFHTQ
# Chain of Progesterone receptor (Homo sapiens) (P06401 whole entry, looked up): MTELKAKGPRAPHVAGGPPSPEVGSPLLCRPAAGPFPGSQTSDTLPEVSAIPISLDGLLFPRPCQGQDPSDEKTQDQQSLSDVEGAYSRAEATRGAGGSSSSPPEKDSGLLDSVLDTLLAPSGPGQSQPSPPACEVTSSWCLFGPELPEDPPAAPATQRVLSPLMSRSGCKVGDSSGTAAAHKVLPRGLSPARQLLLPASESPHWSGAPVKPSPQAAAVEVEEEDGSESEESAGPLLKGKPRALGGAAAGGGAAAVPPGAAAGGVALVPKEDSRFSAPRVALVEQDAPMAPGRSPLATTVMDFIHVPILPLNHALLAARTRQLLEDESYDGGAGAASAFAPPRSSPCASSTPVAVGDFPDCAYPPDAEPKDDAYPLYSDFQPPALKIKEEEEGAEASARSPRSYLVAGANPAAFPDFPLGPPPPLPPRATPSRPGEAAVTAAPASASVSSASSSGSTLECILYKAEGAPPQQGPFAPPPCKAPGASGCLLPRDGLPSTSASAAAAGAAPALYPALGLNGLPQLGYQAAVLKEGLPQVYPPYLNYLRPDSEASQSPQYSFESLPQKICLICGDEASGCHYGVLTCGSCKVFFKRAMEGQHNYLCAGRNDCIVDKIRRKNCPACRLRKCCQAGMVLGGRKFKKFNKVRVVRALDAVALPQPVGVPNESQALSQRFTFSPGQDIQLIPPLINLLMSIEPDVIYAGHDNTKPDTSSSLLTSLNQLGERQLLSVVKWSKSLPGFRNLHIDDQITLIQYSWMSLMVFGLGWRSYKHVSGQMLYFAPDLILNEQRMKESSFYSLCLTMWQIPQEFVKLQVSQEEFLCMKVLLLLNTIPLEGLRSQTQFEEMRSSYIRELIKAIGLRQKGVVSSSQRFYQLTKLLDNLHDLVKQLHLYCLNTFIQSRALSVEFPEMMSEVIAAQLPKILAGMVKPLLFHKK
# Chain of Estrogen receptor beta (Homo sapiens) (Q92731 whole entry, looked up): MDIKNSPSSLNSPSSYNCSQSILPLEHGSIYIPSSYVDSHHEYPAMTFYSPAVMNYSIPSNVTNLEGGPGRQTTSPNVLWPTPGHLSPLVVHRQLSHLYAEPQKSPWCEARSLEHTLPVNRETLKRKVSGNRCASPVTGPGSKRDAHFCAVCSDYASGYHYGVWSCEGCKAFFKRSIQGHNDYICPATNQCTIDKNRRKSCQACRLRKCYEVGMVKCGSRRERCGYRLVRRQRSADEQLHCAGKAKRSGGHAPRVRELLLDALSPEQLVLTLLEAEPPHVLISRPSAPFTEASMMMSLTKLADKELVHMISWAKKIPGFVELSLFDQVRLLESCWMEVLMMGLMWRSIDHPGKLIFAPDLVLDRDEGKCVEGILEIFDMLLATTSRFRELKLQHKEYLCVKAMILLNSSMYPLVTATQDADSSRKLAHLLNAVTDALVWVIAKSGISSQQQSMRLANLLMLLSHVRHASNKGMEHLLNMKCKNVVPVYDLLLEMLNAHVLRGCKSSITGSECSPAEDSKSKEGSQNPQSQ
# Chain of Estrogen receptor (Homo sapiens) (P03372 whole entry, looked up): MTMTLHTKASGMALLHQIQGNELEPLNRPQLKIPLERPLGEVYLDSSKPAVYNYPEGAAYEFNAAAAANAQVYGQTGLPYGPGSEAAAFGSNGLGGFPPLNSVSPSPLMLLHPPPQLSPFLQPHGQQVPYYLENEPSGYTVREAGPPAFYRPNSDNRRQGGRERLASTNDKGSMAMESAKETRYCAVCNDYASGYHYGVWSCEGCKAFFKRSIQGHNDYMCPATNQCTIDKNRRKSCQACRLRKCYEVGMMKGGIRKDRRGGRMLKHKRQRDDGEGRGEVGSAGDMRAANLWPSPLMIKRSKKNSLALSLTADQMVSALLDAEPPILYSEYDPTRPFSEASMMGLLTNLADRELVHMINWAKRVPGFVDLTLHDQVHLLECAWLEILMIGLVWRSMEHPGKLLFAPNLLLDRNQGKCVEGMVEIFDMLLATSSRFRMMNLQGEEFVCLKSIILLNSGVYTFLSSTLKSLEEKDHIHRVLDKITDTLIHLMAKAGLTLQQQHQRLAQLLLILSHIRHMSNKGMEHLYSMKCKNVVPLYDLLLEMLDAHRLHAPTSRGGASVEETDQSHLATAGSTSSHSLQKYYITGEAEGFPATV
# Chain of Thyrotropin receptor (Homo sapiens) (P16473 whole entry, looked up): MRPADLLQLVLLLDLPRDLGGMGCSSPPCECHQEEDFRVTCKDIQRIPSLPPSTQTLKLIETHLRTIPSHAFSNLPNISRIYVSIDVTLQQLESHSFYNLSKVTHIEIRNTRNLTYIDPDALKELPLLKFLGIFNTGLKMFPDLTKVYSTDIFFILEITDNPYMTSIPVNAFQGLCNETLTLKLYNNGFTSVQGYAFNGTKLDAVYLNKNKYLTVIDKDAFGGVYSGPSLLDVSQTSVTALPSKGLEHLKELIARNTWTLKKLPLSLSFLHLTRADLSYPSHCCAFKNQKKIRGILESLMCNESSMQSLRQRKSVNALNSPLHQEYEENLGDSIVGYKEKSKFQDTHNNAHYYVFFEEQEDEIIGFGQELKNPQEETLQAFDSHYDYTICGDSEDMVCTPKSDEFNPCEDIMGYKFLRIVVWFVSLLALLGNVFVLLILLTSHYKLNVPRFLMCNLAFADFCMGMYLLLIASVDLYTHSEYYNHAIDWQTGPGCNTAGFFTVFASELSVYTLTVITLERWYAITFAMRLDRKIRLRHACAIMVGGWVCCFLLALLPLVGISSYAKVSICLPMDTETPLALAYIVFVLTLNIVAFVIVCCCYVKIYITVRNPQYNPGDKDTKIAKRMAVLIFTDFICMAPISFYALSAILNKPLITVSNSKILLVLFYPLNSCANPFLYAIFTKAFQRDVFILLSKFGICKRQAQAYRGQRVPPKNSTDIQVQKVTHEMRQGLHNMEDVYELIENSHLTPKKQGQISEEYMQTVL
# Chain of Thyrotropin-releasing hormone receptor (Homo sapiens) (P34981 whole entry, looked up): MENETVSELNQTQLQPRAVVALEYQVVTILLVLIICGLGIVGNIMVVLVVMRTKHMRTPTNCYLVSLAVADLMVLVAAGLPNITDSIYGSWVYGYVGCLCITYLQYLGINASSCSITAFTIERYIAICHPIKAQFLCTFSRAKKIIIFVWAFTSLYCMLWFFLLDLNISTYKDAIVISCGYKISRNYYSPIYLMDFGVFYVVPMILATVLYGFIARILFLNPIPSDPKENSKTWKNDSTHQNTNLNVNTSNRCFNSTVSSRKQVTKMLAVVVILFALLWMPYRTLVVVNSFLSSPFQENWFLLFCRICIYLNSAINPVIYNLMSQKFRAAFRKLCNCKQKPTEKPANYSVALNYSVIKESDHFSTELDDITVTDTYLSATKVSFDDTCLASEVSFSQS
SMILES,outcome [1],Potency [2],Potency [3],outcome [4],Potency [5],Potency [6],Potency [7],outcome [8],outcome [9],outcome [10],outcome [11],Potency [12],Potency [13],Potency [14],Potency [15],Potency [16],outcome [17],outcome [18],outcome [19],outcome [20]
CCN(C)C(=O)Oc1cccc([C@H](C)N(C)C)c1,inactive,inactive,inactive,inactive,inactive,inactive,inactive,inactive,inactive,inactive,inactive,inactive,inactive,inactive,inactive,inactive,inactive,inactive,inactive,inactive
N[C@@H](CCC(=O)Nc1ccc([N+](=O)[O-])cc1)C(=O)O,inactive,inactive,inactive,inactive,48.6 µM (active),inactive,inactive,inactive,inactive,–,inactive,inactive,inactive,–,inactive,inactive,inactive,inactive,inactive,inactive
C#CC(C)N(C)C(=O)Nc1ccc(Cl)cc1 (stereo unspecified),–,–,–,–,–,–,inactive,–,–,–,–,–,–,–,–,–,–,–,–,–
Cc1cc(C(C)(C)C)c(O)c(C)c1CC1=NCCN1,inactive,inactive,inactive,–,inactive,inactive,inactive,inactive,inactive,–,inactive,–,inactive,inactive,inactive,–,inactive,inactive,inactive,inactive
CC(C)c1ccc2cc(C(C)C)ccc2c1,inactive,inactive,inactive,–,inactive,inactive,inactive,inactive,inactive,–,inactive,inactive,inactive,inactive,inactive,inactive,inactive,inactive,inactive,inactive
CCOC(=O)[C@H](CCc1ccccc1)N[C@@H](C)C(=O)N1C(=O)N(C)C[C@H]1C(=O)O,inactive,inactive,inactive,–,inactive,inactive,–,inactive,inactive,inactive,inactive,inactive,inactive,inactive,inactive,inactive,inactive,inactive,–,inactive
CC1=C(C(=O)O)N2C(=O)[C@@H](NC(=O)[C@H](N)c3ccc(O)cc3)[C@H]2SC1,inactive,inactive,inactive,inactive,inactive,–,–,inactive,–,inactive,inactive,inactive,inactive,–,–,inactive,inactive,inactive,inactive,–
O=C(CS(=O)Cc1ccco1)NC/C=C\COc1cc(CN2CCCCC2)ccn1 (stereo unspecified),inactive,inactive,inactive,–,inactive,inactive,–,inactive,inactive,inactive,inactive,–,inactive,inactive,inactive,inactive,inactive,inactive,inactive,inactive
